# Bioassay records: PubChem, National Center for Advancing Translational Sciences (NCATS)
# NS1 function inh = qHTS Assay for Inhibitors of Influenza NS1 Protein Function; Potency, µM (series often up to 46.1 µM), without a hit: top-dose activity, positive = more growth; 270,000 compounds, 0.4% hits; calls by dose curve; also: actives are rising curves; nearly all actives have a fitted effect of over 50% in size
#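 Recovery from NS1-induced slow growth read by OD600 in budding yeast switched to galactose assay medium (pH 6.0, -URA) at 1:100 dilution. Compound 23 nl per well; the matching strain lacking NS1 serves as control.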
# Cruzain inh noDet = qHTS Assay for Promiscuous and Specific Inhibitors of Cruzain (without detergent). Cruzipain (Trypanosoma cruzi), P25779. purified cruzain, Z-FR-AMC fluorescence, no detergent. Potency, µM, inactives show max response, negative = inhibition, usual class: inhibitors. 200,000 compounds, 2.3% hits;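 also: plate controls were enzyme without inhibitor for no effect and buffer without enzyme for full effect; nearly all actives have a fitted effect of over 40% in size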
# Target sequence (P25779 123-467 limits assumed): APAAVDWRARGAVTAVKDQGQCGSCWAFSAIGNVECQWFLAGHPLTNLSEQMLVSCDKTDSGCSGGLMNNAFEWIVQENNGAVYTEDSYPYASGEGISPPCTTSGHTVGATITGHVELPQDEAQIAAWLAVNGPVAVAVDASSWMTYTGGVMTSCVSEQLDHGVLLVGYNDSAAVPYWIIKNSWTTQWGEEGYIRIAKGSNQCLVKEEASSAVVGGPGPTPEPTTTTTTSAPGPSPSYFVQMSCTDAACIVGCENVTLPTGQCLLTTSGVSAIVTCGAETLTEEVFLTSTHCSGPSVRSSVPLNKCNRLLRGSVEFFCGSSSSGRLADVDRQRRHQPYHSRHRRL
#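 Detergent-free condition (0.00005% Triton X-100) in acetate buffer pH 5.5 with DTT. 1.5 nM enzyme and compound were pre-mixed 15 min, then 2 uM Z-FR-AMC substrate added; reaction progress from fluorescence change between first and third reads (60 s).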
# Cruzain Triton = qHTS Assay for Promiscuous and Specific Inhibitors of Cruzain (with detergent); purified cruzain, Z-FR-AMC fluorescence, 0.01% Triton; Potency, µM, inactives show max response, negative = inhibition, actives largely listed as inhibitors; 200,000 compounds, 0.43% hits; AID 1478, 2009;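 also: plate controls were neutral wells for no effect and buffer without enzyme for full effect; nearly all actives have a fitted effect of over 40% in size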
#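 Enzyme 1.5 nM, Z-FR-AMC 2 uM, NaOAc 100 mM pH 5.5, DTT 5 mM, Triton X-100 0.01%; 15 min RT compound preincubation; kinetic ex360/em450, 60 s delta.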
# * = called active by the depositor; ? = inconclusive; nt = not tested or not shown; ! = repeats disagree; [ ] = another dose, or the depositor's remark. Shown is part of a subset that was picked to be rich in hits. Unless noted, calls follow the shape of the dose curve; as a rule, active = well fitted curve in the direction sought with a large enough effect; inconclusive = small, poorly fitted or top-dose-only effect, or another doubt; inactive = no such curve, though single readings can be large; an effect the other way counts as inactive or inconclusive. Potency is read from the fitted curve at half-maximal effect.
SMILES,NS1 function inh,Cruzain inh noDet,Cruzain Triton
O=C(Nc1ccc(Oc2ccccc2)cc1)c1ccc(F)c(S(=O)(=O)N2CCN(c3ccccc3F)CC2)c1,nt,7.9µM*,0%
NC(=O)C1=CN(C2OC(COP(=O)(O)OP(=O)(O)OC[C@H]3O[C@@H](n4cnc5c(N)ncnc54)[C@H](OP(=O)(O)O)[C@H]3O)C(O)C2O)C=CC1 (stereo not given in full),3%,7%,-3%
Cc1ccc2c(c1)C(CCN)C(=O)N2Cc1ccccc1 (stereo not given),?,8%,1%
CCCn1c2c(c(O)c(C(=O)NCc3ccccc3)c1=O)CCCC2,-1%,-1%,-3%
CC1CCN(S(=O)(=O)c2ccc3c(c2)N(CC(=O)NC(C)C)C(=O)CS3)CC1,nt,3%,-3%
Oc1ccc(Br)cc1-c1cc(-c2ccccc2F)[nH]n1,5%,20µM*,0%
Cc1ccc(NC(=O)N2N=C(c3ccc(F)cc3)CC2c2ccc(F)cc2)cc1 (stereo not given),14%,1.3µM*,1%
O=C(Nc1nc(-c2cc3ccccc3oc2=O)cs1)c1ccco1,-1%,-5%,-7%
CCNc1ncc2nc(-c3cccs3)c(=O)n(Cc3ccc(F)cc3)c2n1,nt,-27%,0%
CCCCCn1c(CCNC(=O)c2cccs2)nc2ccccc21,-50%,13µM*,-22%
COc1ccc(OC)c(Nc2nc(C3CC3)nc3c2nnn3Cc2ccccc2)c1,19%,-5%,-10%
COc1ccc(OC)c(NC(=O)c2cc(-c3cc(Cl)ccc3O)n[nH]2)c1,5%,?,0%
CC(=O)N1N=C(c2ccccc2)CC1c1ccc(F)cc1 (stereo not given),-8%,nt,nt
COc1ccc2[nH]cc(CCNc3ncncc3-c3ccccc3C)c2c1,nt,10%,0%
Cc1ccc2[nH]c(=O)c(CN(Cc3cccs3)Cc3nnnn3CC3CCCO3)cc2c1 (stereo not given),-13%,?,1%
COc1cc(CCN2C(=O)N[C@@H](c3ccccc3)C(C(C)=O)=C2C)cc(OC)c1OC,nt,9%,-2%
CCCCCn1c(CCNC(=O)c2cccc(C)c2)nc2ccccc21,nt,6%,13µM*
O=c1oc2ccccc2cc1-c1csc(Nc2nc3ccc(F)cc3s2)n1,16%,6%,-6%
O=C1OCCN1C(=O)[C@H]1[C@H](c2ccc(F)cc2)C(c2cccc(Cl)c2)=NN1c1ccc(Br)cc1,nt,16µM*,-2%
CN(C)C(=O)c1ccc(NC(=O)COc2cccc(Oc3ccccc3)c2)cc1,-2%,nt,nt
Cc1ccc(S(=O)(=O)NC(=O)c2ccc(-c3ccc(C)c4ccccc34)o2)cc1,-4%,8%,25µM*
CCn1c2ccccc2c2cc(/C=N/NC(=O)c3cc(O)cc(O)c3)ccc21,-8%,nt,nt
Cn1cccc1C(=O)N1CCC[C@@]2(CCN(c3ccncc3)C2)C1,nt,0%,3%
COc1cc(Cl)c(C)cc1NC(=O)CSc1ncc(S(=O)(=O)c2ccc(C(C)(C)C)cc2)c(=O)[nH]1,nt,10%,28µM*
Clc1cccc(N/N=C/c2ccc(N3CCOCC3)s2)c1,10%,32µM*,-14%
SMILES,NS1 function inh,Cruzain inh noDet,Cruzain Triton
COc1ccc(-c2cc(=O)oc3cc(OC(=O)C4CCCCC4)c(Cl)cc23)cc1,27%,6.3µM*,-5%
Cc1ccc2c(c1)C(=O)C1(O)CCN(c3ccccc3)C1=N2 (stereo not given),nt,3%,-1%
COc1ccc(-c2nc(NC(=O)c3ccc(OCC(=O)Nc4ccc(F)cc4)c(OC)c3)sc2C)cc1,8%,-10%,0%
Cc1ccc(CCNC(=O)CCSCc2ccc(Cl)cc2)cc1,-6%,0%,1%
O=[N+]([O-])c1ccc(Cl)c(/C=N/NC(=S)Nc2ccccc2)c1,4%,25µM*,-8%
COc1ccc(/C=N/N2CCN(c3ccc(Cl)cc3)CC2)cc1,18%,nt,nt
Cc1cccc(C2=N[C@@H](CC(C)C)CO2)c1,nt,-3%,2%
COn1c2c(c3c4nonc4ccc31)CCCC2,-18%,-3%,-9%
O=C(Nc1ccccc1N1CCCC1)c1ccc(Br)o1,-6%[9.22 µM],-6%,-4%
CC(C)(C)c1ccc(CN2N=Nc3ccccc3S2(=O)=O)cc1,-5%,?,-12%
N#Cc1nc(-c2cccc3ccccc23)oc1NCCN1CCOCC1,-50%,-4%,-30%
COc1ccc(NC(=O)C(C)n2nnc3sc(-c4ccccc4)cc3c2=O)cc1Cl (stereo not given),nt,25µM*,-12%
CN(C)c1ccc(CN(CC2CCCO2)C(=O)COc2ccc(Cl)cc2)cc1 (stereo not given),nt,2%,-4%
CCOc1ccccc1NC(=O)c1ccc(F)c(S(=O)(=O)N2CCN(c3ccc(F)cc3)CC2)c1,nt,-1%,0%
C[C@](O)(c1ccccc1)c1nccc2ccccc12,13%,-3%,3%
Cc1cc(C(=O)N/N=C/c2ccc3c(c2)OCO3)c(C)n1-c1ccc(F)cc1,11%,nt,nt
C=CCNC(=S)N/N=C/c1ccc(-c2ccc(OC)cc2)o1,2%,nt,nt
CCN1CCN(c2oc(/C=C/c3ccccc3)nc2C#N)CC1,-2%,nt,nt
CC(=O)c1nn(-c2ccc(Br)cc2)cc1C(=O)c1ccccc1,12%,?,-1%
COc1ccc(/C=N/NC(=O)c2ccco2)cc1Cn1nc(C)cc1C,3%,-5%,-4%
C/C(CC(=O)Nc1ccc(C)c(Cl)c1)=N\NC(=O)Cc1ccccc1,20%,11%,-3%
Cc1ccc(C)c(C(=O)c2c(N)c(-c3nc(-c4ccc5c(c4)OCO5)cs3)c3ccccn23)c1,nt,5µM*,-2%
Cc1ccc2c(c1)C1CCCC3C1N2CC(=O)N3Cc1ccccc1 (stereo not given),5%,13µM*,-4%
CCCN1C(=O)C(O)(CC(=O)c2ccc(OC)c(OC)c2)c2ccccc21 (stereo not given),nt,?,3%
Cc1ccc(CCNC(=O)c2cc3c(s2)-c2ccccc2OC3)cc1,nt,13µM*,-2%
SMILES,NS1 function inh,Cruzain inh noDet,Cruzain Triton
CC(Sc1nnc(NC2CCCCC2)s1)C(=O)Nc1ccc2c(c1)C(=O)c1ccccc1C2=O (stereo not given),?,16µM*,0%
Cc1ccc(-c2csc(N(CC3CCCO3)C(=O)c3ccco3)n2)cc1 (stereo not given),-15%,11%,-7%
C=CCC(C)(O)c1cccs1 (stereo not given),nt,-8%,1%
[N-]=[N+]=N[C@@H]1[C@H](O)[C@H](CO)O[C@@H]1n1cnc2c(N)ncnc21,-9%,5%,6%
Cn1cccc1C(=O)N1CCC2(CC1)CCN(c1ccccn1)CC2,nt,10%,3%
Cc1ccc(-c2csc(-c3c(N)c(C(=O)c4ccc5c(c4)OCO5)n4ccccc34)n2)cc1C,nt,3.2µM*,-3%
Cc1ccccc1OCc1nc(-c2ccc(NC(=O)c3ccc4c(c3)OCO4)cc2)no1,1%,13µM*,3%
Nc1c(-c2n[nH]c(=S)n2-c2ccc(Cl)cc2Cl)cnn1-c1ccccc1,0%,nt,nt
Cc1cccc(OCCN2CSC(=S)N(C)C2)c1,-7%,-22%,-24%
CC(=O)c1nn(-c2cccc(Br)c2)cc1C(=O)c1ccc2ccccc2c1,4%,10µM*,4%
CN1CCC2(CC1)CCN(C(=O)c1cc(C(F)(F)F)cc(C(F)(F)F)c1)CC2,nt,-11%,2%
COc1cc(NC(=O)Cc2ccccc2)ccc1NC(=O)Cc1ccccc1,4%,nt,nt
O=C(N/N=C/C=C/c1ccccc1)c1ccc(Br)cc1,-4%,20µM*,3%
Cc1ccc(NC(=O)CN2CCN(c3ccccc3F)CC2)cc1F,nt,6%,-4%
